In the library only some 4.8% were active in any assay of this set; here they are far more common.
SMARCA2 activ – SMARCA2 function activation, primary screen. MG213 cells, MMTV-luciferase reporter, dexamethasone, overnight. activation, % at 9.1 µM. 370,000 tested, 1% active. AID 652017; in the data active = activation above about 7.8%
DAX1 inh-1 – blocks DAX1 repression of SF-1 activated StAR promoter | HEK293T StAR-luciferase reporter, SF-1/DAX-1 repression relief | inhibition, % at 6.8 µM | 370,000 tested, 1.1% active | AID 652010;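 active = inhibition above the mean over all tested compounds plus 3 SD, cut at about 3.6% in these data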;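 also: higher inhibition means more luminescence from relief of DAX-1 repression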
hcDAF12 agonist – activates DAF-12 receptor from parasite H. contortus | HEK293 hcDAF-12 lit1-tk-luc reporter, luminescence; 0% DMSO, 100% Δ7-dafachronic acid | activation, % at 6.8 µM | 370,000 tested, 1.4% active;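 active = activation above the mean of all tested compounds plus 3 SD, cut at about 5.5% in these data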
hgDAF12 agonist – agonists of H. glycines DAF-12 nuclear receptor; HEK293 GAL4-hgDAF12 UAS-luciferase reporter, agonist luminescence; normalized to butyrate control; activation, % at 6.8 µM; 370,000 tested, 1.8% active; AID 687014;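 active = activation above a cutoff set at the mean of all screened compounds plus 3 SD, cut at about 10% in these data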
DAX1 inh-2 – inhibits human nuclear receptor DAX1. HEK293 Gal4-DAX1 luciferase reporter, luminescence. inhibition, % at 6.75 µM. P51843. AID 504766. 340,000 tested, 0.99% active;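 active = inhibition above the mean over all tested compounds plus 3 SD, cut at about 4.2% in these data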;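 also: inhibition shows as a rise in luminescence from relieved DAX1 repression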
Target sequence (P51843 207-470 limits assumed): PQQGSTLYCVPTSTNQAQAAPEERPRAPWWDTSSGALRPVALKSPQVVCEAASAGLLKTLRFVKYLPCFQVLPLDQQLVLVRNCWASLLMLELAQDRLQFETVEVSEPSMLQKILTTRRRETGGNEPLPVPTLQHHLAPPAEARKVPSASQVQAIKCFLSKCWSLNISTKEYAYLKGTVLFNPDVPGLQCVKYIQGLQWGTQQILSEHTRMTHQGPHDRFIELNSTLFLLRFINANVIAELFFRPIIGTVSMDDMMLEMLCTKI
ssDAF-12 act – activates DAF-12 receptor from parasite S. stercoralis. HEK293 ssDAF-12/GRIP1 lit1-tk-luc reporter, luminescence; % of 3 µM dafachronic acid response. AID 652126. 370,000 tested, 1% active. activation, % at 6.8 µM;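 active = activation above the mean over all tested compounds plus 3 SD, cut at about 0.9% in these data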
Of the large screens only hits and unclear results are named; the others gave an inactive call.

Cc1sc2nc(-c3cccnc3)nc(Cl)c2c1-c1ccccc1	DAX1 inh-2 4.3
COc1ccccc1CNC(=O)COC(=O)c1cccnc1SCC(=O)NCc1ccccc1OC	none
O=C(c1ccccc1)c1ccc(NCCCn2ccnc2)c([N+](=O)[O-])c1	none
O=C1N=c2ccccc2=C1c1sc(Nc2ccc(O)cc2)nc1O	SMARCA2 activ 7.8
O=C(Nc1ccccc1)c1ccccc1OCc1ccc(F)cc1	none
CNc1nc2c(-c3ccc(Cl)cc3)nnn2c2ccccc12	none
CCOc1cnc(C(=O)NNC(=O)C(Br)C(C)C)o1 (stereo not drawn)	DAX1 inh-2 7.8
O=C(COC(=O)c1c[nH]c2ccccc12)Nc1ccccc1	none
COc1cc2c(cc1NC(=O)COC(=O)C(CCSC)NC(=O)c1ccccc1Cl)oc1ccccc12 (stereo not drawn)	ssDAF-12 act 2.5
NC(=O)CC1(c2ccccc2)CCCCC1	none
S=C(NCCc1ccc(Cl)cc1)NC1CCCC1	none
CCOc1ccc(CCN2C(=S)N([C@@H](Cc3ccc(O)cc3)CN3CCC[C@@H]3CN3C(=S)NC[C@@H]3CC(C)C)C[C@@H]2CC(C)C)cc1	none (no result: DAX1 inh-2)
O=C(Nc1ccc2c(c1)OCO2)c1ccc(CO)cc1	DAX1 inh-1 4.2
Cc1ccc(C(C(=O)NC2CCCCC2)N(Cc2ccco2)C(=O)Cn2cnc3ccccc32)cc1 (stereo not drawn)	none
O=c1[nH]c2cc3c(cc2cc1CN(CCc1ccccc1)C(=S)NCCCN1CCOCC1)OCCO3	none
CC1(NC(=O)Nc2cccc(Br)c2)CCS(=O)(=O)C1 (stereo not drawn)	DAX1 inh-2 5.2
O=C(NCc1cccc(C(F)(F)F)c1)c1ccc2nc([C@H]3C[C@H](O)[C@@H](CO)O3)[nH]c2c1	none (no result: DAX1 inh-2)
O=C(CNC(=O)c1ccco1)OCC(=O)c1ccc([N+](=O)[O-])cc1	none
CCc1cccc(NC2c3ccccc3C(=O)N2c2ccc(C)cn2)c1 (stereo not drawn)	hgDAF12 agonist 12
CS(=O)(=O)c1ccc(Nc2nc(C(N)CCc3ccccc3)cs2)cc1 (stereo not drawn)	none (no result: DAX1 inh-2)
Cc1ccc(S(=O)(=O)Nc2ccc3c(c2)C(=O)N([C@@H](C)CO)C[C@@H](C)[C@@H](CN(C)CC2CC2)OCCCC[C@@H](C)O3)cc1	none
Cc1ccc2oc(-c3cccc(NC(=O)/C=C/c4cccc([N+](=O)[O-])c4)c3C)nc2c1	hcDAF12 agonist 6.2
CCOC(=O)CN1N=C(c2ccc(Cl)cc2)CCC1=O	none
COc1ccc(C(NC(=O)C2CCN(CCCOc3ccccc3)CC2)c2cccs2)cc1 (stereo not drawn)	none (no result: DAX1 inh-2)
OC(c1cccc(Cl)c1)c1nc(-c2cc3ccccc3o2)cs1 (stereo not drawn)	none (no result: DAX1 inh-2)
CC(=O)N1CCCN(C(=O)c2cc(COc3c(F)cccc3F)on2)CC1	none
CCc1nn(CC(=O)NCc2ccccc2Cl)c(=O)c2cccn12	none
CCc1nnc(NC(=O)c2ccc(OC)cc2)s1	hgDAF12 agonist 10.7
C#CCOCCOCCOCCNc1nc(N2CCN(C(=O)[C@H](CCCCN)n3cc([C@@H](N)CC(N)=O)nn3)CC2)nc(N2CCN(C(=O)[C@H](CCCCN)n3cc([C@@H](N)CC(N)=O)nn3)CC2)n1	DAX1 inh-2 4.5
Cc1c(-n2c(O)c(C3=c4ccccc4=NC3=O)sc2=O)c(=O)n(-c2ccccc2)n1C	ssDAF-12 act 1.1
CCN(CC(=O)Nc1c(F)cccc1F)C(=O)c1cc([N+](=O)[O-])ccc1N1CCOCC1	none
CC(C)C[C@H](NC(=O)[C@H](Cc1ccccc1)n1c(=O)[nH]c2ccccc2c1=O)C(=O)N1CCC(C(=O)O)CC1	none
CSc1snc(SCC(N)=O)c1C#N	hgDAF12 agonist 11.8
O=C(CNC(=O)c1ccncc1)N/N=C/c1ccc(Br)cc1	DAX1 inh-2 6.5
Cc1nn(-c2ccccc2)c(C)c1C(=O)NCCc1ccc(Cl)cc1	none
O=c1n(Cc2ccccc2Cl)nc2n1-c1ccccc1SC2	DAX1 inh-2 4.9
COc1ccccc1C/C(N)=N/OC(=O)COc1cccc(C)c1C	none
COc1cc(Cl)ccc1OCc1cc(C(=O)N(C)CC2CCCCO2)no1 (stereo not drawn)	hgDAF12 agonist 12
CCCn1c(C)cc(/C=C(\C#N)C(=O)OCC(=O)N(CC)c2c(N)n(Cc3ccccc3)c(=O)[nH]c2=O)c1C	none
Cc1ccc(S(=O)(=O)Nc2nc(C)cc(NN)n2)cc1	none
CC(=O)Nc1sc2c(c1C(c1cccc(Cl)c1)N1CCN(CCO)CC1)CCCC2 (stereo not drawn)	DAX1 inh-2 4.9
Cc1cc(C2=NNC(=Nc3ccccc3)SC2)c(C)n1C	DAX1 inh-2 5.4
CSCCn1c(C(C)(C)C)cc(C(=O)O)c1C	none
Cn1cc(Br)c(C(=O)N2CCc3ccccc32)n1	hcDAF12 agonist 5.9
CN1CCN(C(=O)CCN2C(=O)/C(=C/c3ccccc3Cl)SC2=S)CC1	SMARCA2 activ 7.9
Cc1ccc(C)c(C(=O)CN2C(=O)NC3(CCCCCC3)C2=O)c1	none
O=C1CCCCCN1CP(=O)(O)CN1CCCCCC1=O	hgDAF12 agonist 13
O=C(CN1CCN(Cc2ccccc2Cl)C1=O)NCc1cccnc1	DAX1 inh-2 6.0
COc1cccc(NC(=O)COC(=O)c2c(F)cccc2F)c1	none
Cc1csc(C)[n+]1CC(=O)c1ccccc1	none
COc1ccc(Cc2nc3ccc(C(=O)N4CCCC4)cc3o2)cc1OC	none
O=C(Nc1cccc(C(F)(F)F)c1)C(Sc1ncnc2ccccc12)c1ccccc1 (stereo not drawn)	none
CN(C)C(CNC(=O)CCCc1c[nH]c2ccccc12)c1ccco1 (stereo not drawn)	DAX1 inh-2 5.8
C[n+]1c(/C=C/c2ccc(O)cc2)ccc2ccccc21	none
O=c1[nH]c(-c2ccc(O)cc2)nc2scc(-c3cccs3)c12	hgDAF12 agonist 13
Cc1ccc(S(=O)(=O)N2CCCCC2)cc1NC(=O)COC(=O)Cc1c(F)cccc1Cl	hcDAF12 agonist 6.1
CCCc1cc(C(=O)Nc2cc(OC)c(Cl)cc2OC)no1	hcDAF12 agonist 6.5
COC(=O)c1cc(C(C)=O)c(C)[nH]c1=O	DAX1 inh-2 5.9
CCOc1ccc(NC(=S)N(CCc2c(C)[nH]c3ccc(C)cc23)Cc2cccnc2)cc1	none
CN(C)C(=O)C1(c2ccccc2)CCN(S(=O)(=O)c2ccccc2)CC1	none
CSCC[C@H](CO)NC(=O)[C@H]1O[C@@H](n2cnc3c(N)ncnc32)[C@H](O)[C@@H]1O	none (no result: DAX1 inh-2)
CCOc1ccc(C(=O)NCc2cccs2)cc1	SMARCA2 activ 7.9
CN(C)S(=O)(=O)Oc1ccsc1C(=O)Nc1ccc(Cl)c(Cl)c1	none
COc1ccc(CCNC(=O)COc2ccccc2[N+](=O)[O-])cc1OC	none
O=C(Nc1nc(-c2ccncc2)cs1)c1ccco1	none
CCOc1ccc(NC(=O)Cc2ccc(S(=O)(=O)N3CCCCC3)cc2)cc1OCC	none
Clc1cccc(Cl)c1/C=N\Nc1nccs1	none

Screening data (PubChem BioAssay)
